Measurements published in publication PMC5540273 (PLoS ONE, 2017).

How the values were obtained:
Settings in all cases: concentration: 1 μM, replicates: in singlicate; n = 1
SNARK = tested on: T1, SNARK
T1 construct: gene NUAK2

SNRK = tested on: SNRK
SRC = tested on: SRC
SRMS = tested on: SRMS
SRPK1 = tested on: SRPK1
SRPK2 = tested on: SRPK2
SRPK3 = tested on: SRPK3
STK16 = tested on: STK16
STK33 = tested on: STK33
STK35 = tested on: STK35
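Further: KINOMEscan kinase panel screen.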

Compound | %Inh (SNARK) | %Inh (SNRK) | %Inh (SRC) | %Inh (SRMS) | %Inh (SRPK1) | %Inh (SRPK2) | %Inh (SRPK3) | %Inh (STK16) | %Inh (STK33) | %Inh (STK35)
Cl.Cl.NC(CNC(=O)c1cc(Br)c(-c2ccnc3[nH]ccc23)s1)c1ccccc1 (stereo not shown) [GSK1322949] | 74% | 0% | 0% | 0% | 80% | 80% | 83% | 61% | 53% | 20%
COC(=O)Nc1nc2ccc(Oc3ccc(NC(=O)Nc4cc(C(F)(F)F)ccc4F)cc3)cc2[nH]1.Cl [GW654607] | 0% | 0% | 16% | 3% | 61% | 0% | 13% | 10% | 73% | 0%
Cl.N#CCc1ccc(Nc2nccc(Nc3ccc(Oc4ccccc4)cc3)n2)cc1 [GW639905] | 96.6% | 2% | 37% | 82% | 18% | 0% | 0% | 79% | 0% | 65%
COc1ccc(C2=C(Nc3cccc(O)c3)C(=O)NC2=O)cc1 [SB-390766] | 0% | 0% | 0% | 0% | 49% | 0% | 0% | 34% | 100% | 0%
Cc1ccc(-c2ccc3occ(-c4ccc(S(C)=O)cc4)c3c2)nn1 (stereo not shown) | 0% | 0% | 6% | 0% | 0% | 6% | 0% | 12% | 0% | 0%
Cc1cc(-c2ccnc(Nc3cccc(C#N)c3)n2)cc(C)c1O [GSK1440913] | 27% | 0% | 7% | 0% | 78% | 54% | 92.2% | 90.4% | 32% | 25%
Cc1ccc(NC(=O)c2ccc(Cl)c(Cl)c2)cc1-c1ccc(C(=O)Nc2ccncc2)cc1 [GSK1398460] | 9% | 0% | 23% | 0% | 34% | 0% | 14% | 14% | 0% | 0%
CN(c1ccc(F)c(NC(=O)c2cccc(OC(C)(C)C#N)c2Cl)c1)c1ccc2nc(NC(=O)C3CC3)sc2n1 | 0% | 12% | 99% | 0% | 52% | 0% | 0% | 0% | 0% | 0%
Cc1ccc(Nc2ccnc(Nc3ccc(C)c(F)c3)n2)cc1O.Cl [GW582868] | 0% | 0% | 86% | 0% | 34% | 7% | 17% | 11% | 0% | 99.5%
Cc1ccccc1CC(=O)N1CCc2cc(-c3cn(C)c4ncnc(N)c34)ccc21 [GSK2603346] | 34% | 0% | 15% | 0% | 18% | 0% | 0% | 2% | 3% | 2%
COc1cccc(CC(=O)N2CCc3cc(-c4cn(C)c5ncnc(N)c45)ccc32)c1 [GSK2608899] | 35% | 0% | 18% | 4% | 14% | 0% | 20% | 9% | 2% | 0%
COc1cc(Nc2ccnc3cc(-c4ccncc4)ccc23)cc(OC)c1OC.Cl [GW494610] | 0% | 0% | 96.1% | 0% | 0% | 0% | 18% | 0% | 0% | 6%
CCNC(=O)/C=C/c1n[nH]c2cc(Sc3ccccc3C(=O)NC)ccc12 | 42% | 5% | 7% | 7% | 63% | 0% | 37% | 10% | 0% | 48%
Cc1cccc(Nc2nc(NCCN)ncc2C(N)=O)c1 [GSK1292139] | 73% | 0% | 40% | 0% | 56% | 18% | 0% | 30% | 73% | 34%
COc1cccc2c(-c3ccncc3)c(-c3ccc(F)cc3)nn12 [GW468513] | 9% | 0% | 1% | 0% | 0% | 0% | 2% | 5% | 1% | 0%
Nc1ncc(-c2ccc3nccc(-c4ccncc4)c3c2)cc1S(=O)(=O)N1CCCCC1 [GSK1693850] | 22% | 0% | 0% | 0% | 20% | 0% | 0% | 21% | 55% | 0%
Nc1cccc(-c2ccc3c(N)n[nH]c3c2)c1 [GSK2193613] | 22% | 0% | 0% | 3% | 54% | 16% | 0% | 15% | 0% | 0%
O=C(Nc1n[nH]c2nc(-c3ccccc3)ccc12)C1CC1 [SB-708999] | 56% | 0% | 0% | 0% | 22% | 23% | 7% | 16% | 0% | 1%
COc1cc(Nc2nccc(N3CCC(NC(=O)Nc4ccc5c(c4)OCO5)C3)n2)cc(OC)c1OC (stereo not shown) [GSK1379766] | 13% | 0% | 0% | 0% | 45% | 0% | 0% | 72% | 0% | 0%
CN(C)c1ncnc2nc[nH]c12 [SKF-31736] | 0% | 0% | 0% | 20% | 0% | 10% | 17% | 0% | 0% | 0%
CN(c1ccc(NC(=O)N2CCN(CCCN3CCOCC3)CC2)cc1)c1ccnc(Nc2ccc(CS(C)(=O)=O)cc2)n1.Cl [GW830899] | 0% | 0% | 10% | 0% | 56% | 9% | 46% | 74% | 0% | 88%
O=C(Nc1n[nH]c2nc(-c3cccc(O)c3)ccc12)C1CC1 [SB-711805] | 0% | 7% | 0% | 15% | 45% | 0% | 32% | 83% | 0% | 0%
